Where “and” joins values, the source holds several entries; their conditions need not be identical. Equal values may be shown once. Where a name gives a salt, the structure may show the parent alone. In all, about 5,800 compounds went through this assay and about 620 (11%) showed activity. The sample as a whole holds a higher share of actives than the screen did. Values without a mark were called inactive.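 How the source made its calls: active = score above a cut-off or among the top three wells of a plate; in these data no inactive exceeds 0.85.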
Tested on: primary human hepatic stellate cells (donor 1)
Assay: scaled lipid accumulation score (0 = DMSO-like, 1 = nortriptyline-like); higher = stronger HSC inactivation (lipid re-accumulation), active = hit call of the paper
Conditions: 48 h
Experimental: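 Primary lipid accumulation screen in primary human hepatic stellate cell myofibroblasts (donor 1, passage 8) in 384-well plates. 100 nL of library compound was pin-transferred into 30 µL medium in duplicate, and cells were treated for 48 h. The 'Scaled' score combines distance from plate baseline, toxicity and reproducibility penalties, and is normalised to nortriptyline (positive) and DMSO (negative) controls on each plate. A hit is defined as scaled >0.85 or among the top 3 wells per plate.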

[1] = library stock concentration: 80 uM
[2] = library stock concentration: 400 uM
[3] = library stock concentration: 2 mM
[4] = library stock concentration: 3.33 mM
[5] = library stock concentration: 10 mM
[6] = library stock concentration: 1 mM

O=C(Nc1c[nH]nc1-c1nc2ccc(CN3CCOCC3)cc2[nH]1)NC1CC1 [listing 1 of 2 here]
scaled lipid accumulation score [1]: 0.613
scaled lipid accumulation score [2]: 0.259
scaled lipid accumulation score [3]: 0.562 and 0.591
scaled lipid accumulation score [4]: 0.59
scaled lipid accumulation score [5]: 0.791 and 0.755 and 0.681

O=C(Nc1c[nH]nc1-c1nc2ccc(CN3CCOCC3)cc2[nH]1)NC1CC1 [listing 2 of 2 here]
scaled lipid accumulation score [2]: 0.877 (active)

O=C(NC1CCOCC1)c1ccc(-c2cc(-c3c[nH]nc3-c3ccccn3)ccn2)cc1
scaled lipid accumulation score [4]: ≤ 0
scaled lipid accumulation score [5]: ≤ 0

CCCCC[C@H](O)/C=C/[C@H]1[C@@H]2CO[C@@H](C2)[C@@H]1C/C=C\CCCC(=O)O
scaled lipid accumulation score [6]: ≤ 0

O=P(O)(O)O[C@@H]1[C@H](O)[C@H](O)[C@@H](OP(=O)(O)O)[C@H](OP(=O)(O)O)[C@H]1O [D-myo-Inositol-1,4,5-triphosphate (sodium salt)]
scaled lipid accumulation score [6]: 0.018

CC(C)(OCc1nn(Cc2ccccc2)c2ccccc12)C(=O)O [Bindarit]
scaled lipid accumulation score [4]: ≤ 0
scaled lipid accumulation score [5]: ≤ 0

CN(C)CCCOc1nn(Cc2ccccc2)c2ccccc12.Cl [Benzydamine HCl]
scaled lipid accumulation score [5]: 1.08 (active)

CN(C)CCCOc1nn(Cc2ccccc2)c2ccccc12 [Benzydamine hydrochloride]
scaled lipid accumulation score: 0.652
scaled lipid accumulation score (library stock concentration: 5.8 mM): 0.429

CN(C)CCCOc1nn(Cc2ccccc2)c2ccccc12 [Benzydamine HCl]
scaled lipid accumulation score [4]: 0.13

COc1cc2c(cc1Cc1cccc(Cl)c1F)c(=O)c(C(=O)O)cn2[C@H](CO)C(C)C [Elvitegravir (GS-9137, JTK-303)]
scaled lipid accumulation score [4]: ≤ 0
scaled lipid accumulation score [5]: ≤ 0

O=C(O)CCCCCCC1C(=O)N(Cc2ccccc2)C(=O)N1NCC(O)C1CCCCC1 (stereo not given)
scaled lipid accumulation score [6]: ≤ 0

CCCn1cc(-c2ccnc(NC3CCN(Cc4cccnc4)CC3)n2)c(C)n1
scaled lipid accumulation score [5]: 0.91 (active)

COC(=O)C[C@](O)(CCCC(C)(C)O)C(=O)O[C@@H]1C(OC)=C[C@]23CCCN2CCc2cc4c(cc2[C@H]13)OCO4 [Homoharringtonine]
scaled lipid accumulation score [5]: 1.27 (active)

O=C1O/C(=C/Br)CCC1c1cccc2ccccc12 (stereo not given) [Bromoenol lactone]
scaled lipid accumulation score [6]: ≤ 0

O=c1[nH]c(C2CCCN2)nc2c1oc1ccc(Cl)cc12 (stereo not given)
scaled lipid accumulation score [1]: ≤ 0
scaled lipid accumulation score [2]: 0.055
scaled lipid accumulation score [3]: ≤ 0
scaled lipid accumulation score [5]: ≤ 0

O=C(O)CCC/C=C\C[C@@H]1[C@@H](/C=C/[C@@H](O)C2CCCCC2)[C@H](O)C[C@@H]1O [15-cyclohexyl pentanor Prostaglandin F2.alpha.]
scaled lipid accumulation score [6]: ≤ 0

CCCCC/C=C\C/C=C\C/C=C\C/C=C\CCCCCC(=O)O [Adrenic Acid]
scaled lipid accumulation score [6]: ≤ 0

O=C(Nc1ccccc1-c1cn2c(CN3CCNCC3)csc2n1)c1cnc2ccccc2n1
scaled lipid accumulation score [4]: 0.121
scaled lipid accumulation score [5]: 0.384

CCOC(=O)[C@H](CCc1ccccc1)N[C@@H](C)C(=O)N1[C@H](C(=O)O)C[C@H]2CCCC[C@@H]21 [Trandolapril]
scaled lipid accumulation score [5]: 0.059 and 0.177

CCCCCC(=O)/C=C/[C@@H]1[C@@H](CCCCCCC(=O)O)[C@@H](O)C[C@H]1O [15-keto Prostaglandin F1.alpha.]
scaled lipid accumulation score [6]: ≤ 0

Cc1cnc(CNC(=O)c2c(=O)c3ccc(N4CCCN(C)CC4)nc3n3c2sc2ccccc23)cn1
scaled lipid accumulation score [1]: ≤ 0
scaled lipid accumulation score [2]: ≤ 0
scaled lipid accumulation score [3]: ≤ 0
scaled lipid accumulation score [5]: ≤ 0

CC(CN(C)C)CN1c2ccccc2Sc2ccccc21 (stereo not given) [Trimeprazine tartrate]
scaled lipid accumulation score: 0.689
scaled lipid accumulation score [5]: 0.834

CCOC(=O)[C@H](CCc1ccccc1)N[C@H]1CCc2ccccc2N(CC(=O)O)C1=O
scaled lipid accumulation score [5]: ≤ 0

CC(CN(C)C)CN1c2ccccc2CCc2ccccc21 (stereo not given) [Trimipramine maleate salt]
scaled lipid accumulation score: 0.27

CC(CN(C)C)CN1c2ccccc2Sc2ccccc21.O=C(O)C(O)C(O)C(=O)O (stereo not given) [Trimeprazine tartrate]
scaled lipid accumulation score (library stock concentration: 4.5 mM): 0.915 (active)

COc1ccc2c(c1)N(C[C@H](C)CN(C)C)c1ccccc1S2 [Methotrimeprazine maleat salt]
scaled lipid accumulation score: 0.642

CCOC(=O)[C@H](CCc1ccccc1)N[C@H]1CCc2ccccc2N(CC(=O)O)C1=O [Benazepril hydrochloride]
scaled lipid accumulation score [5]: ≤ -0.027 and 0.038

CCOC(=O)[C@H](CCc1ccccc1)N[C@H]1CCc2ccccc2N(CC(=O)O)C1=O [Benazepril HCl]
scaled lipid accumulation score [4]: ≤ 0
scaled lipid accumulation score [5]: ≤ 0

CC(CN(C)C)CN1c2ccccc2CCc2ccccc21.O=C(O)/C=C\C(=O)O (stereo not given) [Trimipramine maleate]
scaled lipid accumulation score [5]: 0.877 (active)

CC(CN(C)C)CN1c2ccccc2CCc2ccccc21 (stereo not given) [Trimipramine maleate]
scaled lipid accumulation score (library stock concentration: 4.9 mM): 0.715
scaled lipid accumulation score [5]: 0.647

COc1ccc(-c2oc3c(CC=C(C)C)c(O[C@@H]4O[C@H](CO)[C@@H](O)[C@H](O)[C@H]4O)cc(O)c3c(=O)c2O[C@@H]2O[C@@H](C)[C@H](O)[C@@H](O)[C@H]2O)cc1 [Icariin]
scaled lipid accumulation score [4]: 0.048
scaled lipid accumulation score [5]: ≤ 0

COc1ccc(-c2oc3c(CC=C(C)C)c(O[C@@H]4O[C@H](CO)[C@@H](O)[C@H](O)[C@H]4O)cc(O)c3c(=O)c2O[C@@H]2O[C@@H](C)[C@H](O)[C@@H](O)[C@H]2O)cc1
scaled lipid accumulation score [5]: ≤ 0

CCCCC[C@H](O)/C=C/[C@H]1[C@H](O)CC(=O)[C@@H]1C/C=C\CCCC(=O)OCC(O)CO (stereo not given in full) [Prostaglandin E2-1-glyceryl ester]
scaled lipid accumulation score [6]: ≤ 0

CCCCC[C@H](O)/C=C/[C@@H]1[C@@H](C/C=C\CCCC(=O)NCC)[C@@H](O)C[C@H]1O [Prostaglandin F2.alpha. ethyl amide]
scaled lipid accumulation score [6]: ≤ 0

CCCCCCCCCCCCCCOc1ccc(C(=O)O)o1
scaled lipid accumulation score [6]: 0.036

COc1ccc(-c2cnc3c(-c4ccsc4)cnn3c2)cc1 [VEGF Receptor 2 Kinase Inhibitor IV]
scaled lipid accumulation score [4]: ≤ 0

From the supplement of paper PMC9135407
